Laboratory results: PMC7862700, “An all-to-all approach to the identification of sequence-specific readers for epigenetic DNA modifications on cytosine”

Assays:
Test in all cases: DAPPL (digital affinity profiling via proximity ligation, sequencing); 10 mM Tris-HCl pH 7.5, 50 mM NaCl, 1 mM DTT, 4% glycerol, room temperature, 30 min; GST-TFs on glutathione beads, 16-mer random dsDNA library, 0.1% formaldehyde crosslink after washing; high values mean tight binding
Conditions in all cases: protein: recombinant; tags: N-terminal GST; dsDNA, one strand shown
ERF = target: T1, ERF (Homo sapiens, UniProt P50548 1-548)
T1 sequence: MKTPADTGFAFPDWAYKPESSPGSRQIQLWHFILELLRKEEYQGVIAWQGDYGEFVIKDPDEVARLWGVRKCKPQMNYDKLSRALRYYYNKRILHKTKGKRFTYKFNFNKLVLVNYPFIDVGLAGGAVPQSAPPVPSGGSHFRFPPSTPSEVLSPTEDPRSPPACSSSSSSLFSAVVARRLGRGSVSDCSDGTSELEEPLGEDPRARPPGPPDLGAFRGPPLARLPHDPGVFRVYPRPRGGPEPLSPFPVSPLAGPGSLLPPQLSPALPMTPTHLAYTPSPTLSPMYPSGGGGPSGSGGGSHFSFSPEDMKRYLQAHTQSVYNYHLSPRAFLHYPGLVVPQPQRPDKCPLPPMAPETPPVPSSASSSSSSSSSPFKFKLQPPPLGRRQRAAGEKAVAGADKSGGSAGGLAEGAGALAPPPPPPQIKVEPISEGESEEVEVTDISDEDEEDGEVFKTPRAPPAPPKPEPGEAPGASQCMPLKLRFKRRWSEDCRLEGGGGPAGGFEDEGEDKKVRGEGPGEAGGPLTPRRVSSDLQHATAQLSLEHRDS
Outline: (§1)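 Human transcription factors fused to GST were expressed in yeast, captured on glutathione beads, given DNA barcodes and pooled with a GST-only negative control. Pools were incubated with 200 nmole of a 16-mer random double-stranded DNA library in Tris/NaCl/DTT/glycerol buffer at room temperature for 30 min. They were then washed, crosslinked with 0.1% formaldehyde, proximity-ligated (BsaI/T4 ligase, 1 h, 37 °C), PCR-amplified and sequenced on an Illumina NextSeq500. Binding signal is each 6-mer's read frequency for a factor divided by its frequency for the GST control.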

ETV3L = target: T2, ETV3L (Homo sapiens, UniProt Q6ZN32 1-361)
T2 sequence: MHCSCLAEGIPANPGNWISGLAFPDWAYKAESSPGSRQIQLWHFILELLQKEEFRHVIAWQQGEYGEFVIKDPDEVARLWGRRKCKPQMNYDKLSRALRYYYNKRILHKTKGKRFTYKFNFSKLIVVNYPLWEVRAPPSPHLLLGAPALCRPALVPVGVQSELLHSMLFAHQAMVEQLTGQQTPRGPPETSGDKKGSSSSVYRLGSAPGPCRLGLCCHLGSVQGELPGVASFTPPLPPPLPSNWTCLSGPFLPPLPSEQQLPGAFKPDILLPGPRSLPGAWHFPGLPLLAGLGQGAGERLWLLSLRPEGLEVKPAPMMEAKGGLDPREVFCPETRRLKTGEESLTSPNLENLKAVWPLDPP
Outline: as §1

ETS2 = target: T3, ETS2 (Homo sapiens, UniProt P15036 1-469)
T3 sequence: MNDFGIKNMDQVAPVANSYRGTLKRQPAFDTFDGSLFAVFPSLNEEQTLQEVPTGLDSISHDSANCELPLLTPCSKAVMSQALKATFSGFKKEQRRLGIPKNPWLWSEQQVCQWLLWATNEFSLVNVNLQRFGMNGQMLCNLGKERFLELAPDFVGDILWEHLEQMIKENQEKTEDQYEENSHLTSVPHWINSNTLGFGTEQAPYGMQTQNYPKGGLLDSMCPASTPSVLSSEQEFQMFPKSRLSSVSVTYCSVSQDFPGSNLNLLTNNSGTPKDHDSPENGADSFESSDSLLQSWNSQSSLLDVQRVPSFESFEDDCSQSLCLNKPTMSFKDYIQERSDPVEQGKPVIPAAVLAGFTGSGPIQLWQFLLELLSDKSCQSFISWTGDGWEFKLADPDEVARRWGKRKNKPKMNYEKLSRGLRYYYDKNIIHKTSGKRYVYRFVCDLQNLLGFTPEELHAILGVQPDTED
Outline: as §1

SPDEF = target: T4, SPDEF (Homo sapiens, UniProt O95238 1-335)
T4 sequence: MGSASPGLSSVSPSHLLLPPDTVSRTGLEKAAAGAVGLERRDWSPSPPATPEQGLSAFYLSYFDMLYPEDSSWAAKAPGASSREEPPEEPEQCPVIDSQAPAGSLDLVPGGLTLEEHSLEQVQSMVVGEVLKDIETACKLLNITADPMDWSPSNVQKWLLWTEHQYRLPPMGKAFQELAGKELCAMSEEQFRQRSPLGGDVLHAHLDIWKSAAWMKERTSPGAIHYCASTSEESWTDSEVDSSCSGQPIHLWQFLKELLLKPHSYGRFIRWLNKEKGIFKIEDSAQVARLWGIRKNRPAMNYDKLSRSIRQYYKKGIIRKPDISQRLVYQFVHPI
Outline: as §1

ETV7 = target: T5, ETV7 (Homo sapiens, UniProt Q9Y603 1-341)
T5 sequence: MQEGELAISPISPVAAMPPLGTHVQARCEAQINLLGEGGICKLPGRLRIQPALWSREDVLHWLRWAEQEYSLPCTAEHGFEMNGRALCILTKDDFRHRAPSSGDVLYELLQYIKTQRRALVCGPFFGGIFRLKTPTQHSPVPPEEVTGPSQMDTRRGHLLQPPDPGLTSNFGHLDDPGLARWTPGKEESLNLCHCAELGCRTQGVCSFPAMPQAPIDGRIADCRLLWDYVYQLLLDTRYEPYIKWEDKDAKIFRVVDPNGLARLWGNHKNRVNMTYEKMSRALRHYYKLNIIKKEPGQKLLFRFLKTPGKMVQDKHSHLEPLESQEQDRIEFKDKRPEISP
Outline: as §1

ELF5 = target: T6, ELF5 (Homo sapiens, UniProt Q9UKW6-2 1-255)
T6 sequence: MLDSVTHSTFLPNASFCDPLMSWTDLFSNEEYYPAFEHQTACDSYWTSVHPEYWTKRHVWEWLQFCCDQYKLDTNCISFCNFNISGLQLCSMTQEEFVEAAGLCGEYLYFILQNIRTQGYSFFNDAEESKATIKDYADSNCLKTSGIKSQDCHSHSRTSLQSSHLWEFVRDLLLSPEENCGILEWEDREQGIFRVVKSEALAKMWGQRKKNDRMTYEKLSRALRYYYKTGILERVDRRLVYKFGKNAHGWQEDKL
Outline: as §1

ETV3 = target: T7, ETV3 (Homo sapiens, UniProt P41162-2 1-143)
T7 sequence: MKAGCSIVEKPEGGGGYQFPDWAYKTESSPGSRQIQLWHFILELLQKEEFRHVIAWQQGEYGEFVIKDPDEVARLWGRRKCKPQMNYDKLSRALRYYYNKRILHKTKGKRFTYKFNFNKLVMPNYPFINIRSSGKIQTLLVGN
Outline: as §1

ETV6 = ETV6 (Homo sapiens, UniProt P41212 1-452)
Outline: as §1

ETV6, sequence (P41212 whole entry): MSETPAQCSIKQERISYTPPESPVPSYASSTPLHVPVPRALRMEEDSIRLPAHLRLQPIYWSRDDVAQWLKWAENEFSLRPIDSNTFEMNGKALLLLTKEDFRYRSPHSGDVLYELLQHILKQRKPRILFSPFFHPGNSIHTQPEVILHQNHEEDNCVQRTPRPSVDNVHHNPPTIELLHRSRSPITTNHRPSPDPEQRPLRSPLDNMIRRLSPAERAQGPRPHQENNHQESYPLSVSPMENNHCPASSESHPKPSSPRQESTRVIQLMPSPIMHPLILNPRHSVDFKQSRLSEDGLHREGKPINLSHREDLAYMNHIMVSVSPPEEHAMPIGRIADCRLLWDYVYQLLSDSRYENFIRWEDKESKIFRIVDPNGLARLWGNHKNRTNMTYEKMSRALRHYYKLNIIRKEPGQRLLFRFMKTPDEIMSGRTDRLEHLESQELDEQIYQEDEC

Row | Sequence | binding signal (ERF) | binding signal (ETV3L) | binding signal (ETS2) | binding signal (SPDEF) | binding signal (ETV7) | binding signal (ELF5) | binding signal (ETV3) | binding signal (ETV6)
1 | ATAAAC | 1.19 fold enrichment (6-mer frequency, TF over GST control) | 1.18 fold enrichment (6-mer frequency, TF over GST control) | 1.18 fold enrichment (6-mer frequency, TF over GST control) | 1.16 fold enrichment (6-mer frequency, TF over GST control) | 1.05 fold enrichment (6-mer frequency, TF over GST control) | 1.17 fold enrichment (6-mer frequency, TF over GST control) | 1.1 fold enrichment (6-mer frequency, TF over GST control) | 1.19 fold enrichment (6-mer frequency, TF over GST control)
2 | CCTCAA | 1.32 fold enrichment (6-mer frequency, TF over GST control) | 1.58 fold enrichment (6-mer frequency, TF over GST control) | 1.39 fold enrichment (6-mer frequency, TF over GST control) | 1.38 fold enrichment (6-mer frequency, TF over GST control) | 1.27 fold enrichment (6-mer frequency, TF over GST control) | 1.52 fold enrichment (6-mer frequency, TF over GST control) | 1.48 fold enrichment (6-mer frequency, TF over GST control) | 1.42 fold enrichment (6-mer frequency, TF over GST control)
3 | GGATAT | 1.62 fold enrichment (6-mer frequency, TF over GST control) | 1.55 fold enrichment (6-mer frequency, TF over GST control) | 1.66 fold enrichment (6-mer frequency, TF over GST control) | 2.38 fold enrichment (6-mer frequency, TF over GST control) | 1.48 fold enrichment (6-mer frequency, TF over GST control) | 1.92 fold enrichment (6-mer frequency, TF over GST control) | 1.71 fold enrichment (6-mer frequency, TF over GST control) | 1.6 fold enrichment (6-mer frequency, TF over GST control)
4 | AACACC | 1.15 fold enrichment (6-mer frequency, TF over GST control) | 1.15 fold enrichment (6-mer frequency, TF over GST control) | 1.13 fold enrichment (6-mer frequency, TF over GST control) | 1.15 fold enrichment (6-mer frequency, TF over GST control) | 1.13 fold enrichment (6-mer frequency, TF over GST control) | 1.09 fold enrichment (6-mer frequency, TF over GST control) | 1.13 fold enrichment (6-mer frequency, TF over GST control) | 1.06 fold enrichment (6-mer frequency, TF over GST control)
5 | ATTCAG | 1.15 fold enrichment (6-mer frequency, TF over GST control) | 1.2 fold enrichment (6-mer frequency, TF over GST control) | 1.14 fold enrichment (6-mer frequency, TF over GST control) | 1.05 fold enrichment (6-mer frequency, TF over GST control) | 1.02 fold enrichment (6-mer frequency, TF over GST control) | 1.08 fold enrichment (6-mer frequency, TF over GST control) | 1.12 fold enrichment (6-mer frequency, TF over GST control) | 1.02 fold enrichment (6-mer frequency, TF over GST control)
6 | GTCTTA | 1.12 fold enrichment (6-mer frequency, TF over GST control) | 1.21 fold enrichment (6-mer frequency, TF over GST control) | 1.16 fold enrichment (6-mer frequency, TF over GST control) | 1.17 fold enrichment (6-mer frequency, TF over GST control) | 1.21 fold enrichment (6-mer frequency, TF over GST control) | 1.18 fold enrichment (6-mer frequency, TF over GST control) | 1.23 fold enrichment (6-mer frequency, TF over GST control) | 1.11 fold enrichment (6-mer frequency, TF over GST control)
7 | CCCCGA | 1.15 fold enrichment (6-mer frequency, TF over GST control) | 1.23 fold enrichment (6-mer frequency, TF over GST control) | 1.07 fold enrichment (6-mer frequency, TF over GST control) | 1.05 fold enrichment (6-mer frequency, TF over GST control) | 1.06 fold enrichment (6-mer frequency, TF over GST control) | 1.13 fold enrichment (6-mer frequency, TF over GST control) | 1.05 fold enrichment (6-mer frequency, TF over GST control) | 1.11 fold enrichment (6-mer frequency, TF over GST control)
8 | CCCCCG | 1.17 fold enrichment (6-mer frequency, TF over GST control) | 1.13 fold enrichment (6-mer frequency, TF over GST control) | 1.06 fold enrichment (6-mer frequency, TF over GST control) | 1.13 fold enrichment (6-mer frequency, TF over GST control) | 1.05 fold enrichment (6-mer frequency, TF over GST control) | 1.07 fold enrichment (6-mer frequency, TF over GST control) | 1.22 fold enrichment (6-mer frequency, TF over GST control) | 1.12 fold enrichment (6-mer frequency, TF over GST control)
